Hits are enriched below; roughly 19% of the tested compounds scored in any of these assays.
HepG2 viability – qHTS for Inhibitors of TGF-b: Cytotox Counterscreen; HepG2 CAGA-GFP viability, ATP luminescence, 18 h; Potency, µM (highest dose often 46.1 µM), for inactives: at the highest dose activity change, negative = cytotoxicity, usual class: cytotoxic; 410,000 tested, 0.76% active; AID 588856, 2011; note: potency is the fitted concentration of half-maximal effect
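CellTiter-Glo luminescence gave cytotoxicity after 18 hours at 37 degrees C. The cells were HepG2 CAGA-GFP in 1% FBS DMEM, stimulated with 500 pg/mL TGF-beta after compound addition. %Activity was normalised to no-cell wells (complete cell-killing) and DMSO (no toxicity), and curves were fitted and classified.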
IL1B secr inh – qHTS for Inhibitors of Inflammasome Signaling: IL-1-beta AlphaLISA Primary Screen; THP-1 LPS/ATP IL-1B secretion, AlphaLISA, 16 h; active compounds read low; activity change, % at 57.5 µM; 360,000 tested, 4.7% active; AID 743279, 2014; in the data active = activity change below about -50%; inconclusive = mostly about -30% to -49%; note: % is set by controls: 0 for no effect and ±100 for the full control effect
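THP-1 cells pretreated 1 hr with compounds (up to 57.5 uM final), then stimulated with LPS (250 ng/mL final) plus ATP (1.25 mM final); secreted IL-1B measured by AlphaLISA after 16 hr, decreased signal indicating inhibition.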
TDP1 cell CPT – qHTS for Inhibitors of human tyrosyl-DNA phosphodiesterase 1 (TDP1): qHTS in cells in presence of CPT; chicken DT40 Tdp1-/-;hTDP1 cells + 20 nM CPT, ATP luminescence, 48 h; Potency, µM (top dose mostly 46.2 µM), for the others: top-dose activity change, negative = growth inhibition, usual class: inhibitors; 420,000 tested, 12% active; AID 686979, 2013; note: potency is the fitted concentration of half-maximal effect; % is set by controls: 0 for no effect and ±100 for the full control effect; nearly all actives have a fitted effect of over 55% in size
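Chicken DT40 Tdp1-/- cells stably complemented with human TDP1 were seeded at 400 cells/well in medium containing 20 nM camptothecin, exposed to pin-transferred compounds, and grown at 37 °C for at least 48 hr. Viability was read as ATP luminescence.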
TDP1 cell noCPT – qHTS for Inhibitors of human tyrosyl-DNA phosphodiesterase 1 (TDP1): qHTS in cells in absence of CPT; DT40 Tdp1-/- hTDP1 cells, no CPT, ATP luminescence, 48 h; Potency, µM (highest dose often 46.2 µM), without a hit: at the top dose activity change, negative = growth inhibition, usual class: inhibitors; AID 686978, 2013; 420,000 tested, 15% active; note: potency is the fitted concentration of half-maximal effect; % is set by controls: 0 for no effect and ±100 for the full control effect; nearly all actives have a fitted effect of over 55% in size
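Cells were dispensed at 400 per well, compounds added by pin tool, plates incubated ≥48 hr at 37 °C, then CellTiter-Glo added for 30 min at room temperature before luminescence reading. Line: DT40 Tdp1-/- complemented with hTDP1; camptothecin omitted.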
TGFb SMAD3 inh – qHTS for Inhibitors of TGF-b; HepG2 CAGA-GFP TGF-b/SMAD3 reporter, GFP fluorescence, 18 h; TGF-beta stimulated, 500 pg/mL final; Potency, µM (series often up to 46.1 µM), for inactives: at the top dose activity, negative = inhibition, hits mostly inhibitors; 410,000 tested, 1.2% active; AID 588855, 2011; note: potency is the fitted concentration of half-maximal effect; % is set by controls: 0 for no effect and ±100 for the full control effect; nearly all actives have a fitted effect of over 65% in size
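Per well, imaged GFP fluorescence of HEPG2 CAGA-GFP cells gives the signal; cells get compound, then TGF-beta (500 pg/mL final), 18 h at 37 degrees C; %Activity versus -TGF-beta and +DMSO controls.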
TDP1 block – qHTS Assay for Inhibitors of Tyrosyl-DNA Phosphodiesterase (TDP1) | Tyrosyl-DNA phosphodiesterase 1 (Homo sapiens), Q9NUW8 | recombinant TDP1, AlphaScreen DNA substrate cleavage | 350,000 tested, 0.28% active | Potency, µM (series often up to 130 µM), for inactives: at the top dose activity change, negative = inhibition, actives largely listed as inhibitors; note: potency is the fitted concentration of half-maximal effect; % is set by controls: 0 for no effect and ±100 for the full control effect; nearly all actives have a fitted effect of over 40% in size
Target sequence (Q9NUW8 whole entry, looked up): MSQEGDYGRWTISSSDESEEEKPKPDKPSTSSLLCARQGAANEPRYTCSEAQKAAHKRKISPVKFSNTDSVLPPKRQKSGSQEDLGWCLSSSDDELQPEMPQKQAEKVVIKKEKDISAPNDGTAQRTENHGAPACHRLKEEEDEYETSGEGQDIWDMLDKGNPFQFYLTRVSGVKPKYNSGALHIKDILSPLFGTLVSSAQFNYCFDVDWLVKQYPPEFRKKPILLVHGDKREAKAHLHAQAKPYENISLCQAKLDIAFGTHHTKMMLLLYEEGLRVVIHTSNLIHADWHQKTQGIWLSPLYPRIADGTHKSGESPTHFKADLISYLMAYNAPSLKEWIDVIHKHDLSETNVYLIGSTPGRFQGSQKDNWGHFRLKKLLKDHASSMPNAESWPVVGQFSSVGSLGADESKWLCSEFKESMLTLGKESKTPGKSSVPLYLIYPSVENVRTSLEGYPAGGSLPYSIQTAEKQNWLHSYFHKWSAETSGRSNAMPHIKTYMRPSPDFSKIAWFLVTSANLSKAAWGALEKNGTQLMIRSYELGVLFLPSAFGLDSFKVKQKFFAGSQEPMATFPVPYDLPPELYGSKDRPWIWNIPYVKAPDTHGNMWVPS
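Tdp1 1 nM final; 15 min RT w/ cpd; substrate 15 nM, 5 min; beads 10 ug/ml, 10 min; AlphaScreen read. Neg ctrl: no enzyme.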
* hit, by the source's call; ? = inconclusive; . = not tested or not shown. Unless noted, calls come from the whole dose curve; as a rule, active = well fitted curve in the direction sought with a large enough effect; inconclusive = small, poorly fitted or top-dose-only effect, or another doubt; inactive = no such curve, though single readings can be large; an effect the other way counts as inactive or inconclusive.

SMILES	HepG2 viability	IL1B secr inh	TDP1 cell CPT	TDP1 cell noCPT	TGFb SMAD3 inh	TDP1 block
O=C(OCc1cn([C@H]2CN(C(=O)C3CCCCC3)[C@@H](c3ccccc3)C[C@@H]2O)nn1)c1ccccc1	-5%	33	?	21µM*	8%	.
CCn1c2ccccc2c2nnc(SCCN3CCCCC3)nc21	-47%	?	26µM*	?	-16%	4%
CCOC(=O)c1c(NC(=O)c2cc(-c3ccc(Br)cc3)on2)sc(C)c1C	0%	.	-4%	2%	0%	-5%
CC(C)Cn1c(=O)c2ccccc2n2c(CCC(=O)NCc3ccc(Cl)cc3)nnc12	-5%	.	?	-22%	1%	-2%
N/C(=N\OC(=O)COc1ccc(Br)cc1Cl)c1cccnc1	-44%	-3	-6%	-21%	-18%	1%
Cc1ccc(-n2cc(CN3CCN(Cc4nccn4C)CC3)c(-c3cccc(C)c3)n2)cc1	-42%	-57*	?	?	?	10%
COc1cccc(/C=C/C(=O)OCC(=O)c2ccccc2)c1OC	-27%	18	9%	?	-2%	-8%
Cc1ccc(C(=O)N2c3ccccc3CC2C)o1 (configuration not stated)	-37%	-13	?	-29%	-1%	9%
COc1ccc(CCC(=O)NNC(=O)c2cc(Cl)ccc2OC)cc1	10%	4	10%	-17%	9%	7%
C/C(=N\NC(=O)CCc1ccccc1)C1C(=O)c2ccccc2C1=O	-72%	40	1.6µM*	2.6µM*	?	8%
Cc1ccccc1CN(C)CC(=O)Nc1cccc(S(=O)(=O)N(C)c2ccccc2)c1	-16%	17	21µM*	16µM*	-3%	-1%
Cc1ccc(-c2cc(C(=O)N3CCN(S(=O)(=O)c4ccc(Br)cc4)CC3)[nH]n2)cc1C	-7%	.	9.2µM*	8.2µM*	?	-6%
CCOc1cc(/C=N/NC(=O)c2nn(C)cc2Br)ccc1OCc1ccccc1	-1%	28	15µM*	10µM*	1%	3%
Cc1cc(C)c2c(=O)cc(CSCC(=O)Nc3ccccc3Cl)[nH]c2c1	0%	.	-9%	-16%	0%	3%
COc1ccc(-c2nnc(NC(=O)c3cc(Cl)ccc3Cl)o2)cc1	-7%	30	16µM*	?	-27%	10%
Cc1ccc(NC(=O)c2cc(S(=O)(=O)N3CCC(C)CC3)cn2C)cc1Cl	2%	.	-14%	-13%	-12%	4%
O=C(C=Cc1ccccc1)NCCNC(=O)C=Cc1ccccc1	-18%	38	-15%	-5%	?	.
Clc1ccc(CNc2ncnc3onc(-c4ccc(Cl)cc4)c23)cc1	-27%	.	?	18µM*	?	1%
CCNC(=S)Nc1ccc(Cl)c([N+](=O)[O-])c1	-15%	-89*	-16%	?	-8%	-1%
CCC1=NN(C(=O)Cc2ccc([N+](=O)[O-])cc2)C(O)(C(F)(F)F)C1 (configuration not stated)	-2%	0	-6%	?	8%	1%
COc1cccc([C@@H]2Oc3ccc(OC)cc3C[C@H]2O)c1	.	.	.	.	.	7%

Screens: PubChem, National Center for Advancing Translational Sciences (NCATS)
